The record followed here is PubChem BioAssay (NCATS).

Records with an inconclusive call do not appear. Calls of active or inactive are those of the source. Calls come from the whole dose curve; as a rule, active = well fitted curve in the direction sought with a large enough effect; inconclusive = small, poorly fitted or top-dose-only effect, or another doubt; inactive = no such curve, though single readings can be large; an effect the other way counts as inactive or inconclusive.

Test [1] in a line: qHTS of pediatric cancer cell lines to identify multiple opportunities for drug repurposing: Primary screen for OHS-50 cells (AID 1347103). Note: nearly all actives have a fitted effect of over 40% in size. Note: potency is the fitted concentration of half-maximal effect. An outline of the steps: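 Cells (500-1,000/well) rested 5 h, then received compounds for 48 h; metabolically active cells were measured by CellTiter-Glo luminescence. Final concentrations spanned up to 46 µM (MIPE, 11-point) or 0.59 nM-46 µM (NPC, 8-point) in primary screens, 11-point in follow-ups.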

A short description of test [2]: qHTS of pediatric cancer cell lines to identify multiple opportunities for drug repurposing: Primary screen for MG 63 (6-TG R) cells (AID 1347105). Note: nearly all actives have a fitted effect of over 50% in size. An outline of the steps:
(§1)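 ATP-based luminescence (CellTiter-Glo) quantifies viability after a 48-hour exposure. Compounds are dosed across 8 or 11 final concentrations; DMSO and 2.3 µM bortezomib serve as controls.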

Test [3] can be described thus: qHTS of pediatric cancer cell lines to identify multiple opportunities for drug repurposing: Primary screen for control Hh wild type fibroblast cells (AID 1347106).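 Note: series mostly up to about 46 µM; a drop in luminescence marks cytotoxicity and a rise apparent proliferation; nearly all actives have a fitted effect of over 55% in size.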 A digest of the protocol: (§2)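 Viability after 48 h compound treatment at 37C, 500-1,000 cells/well, read as ATP luminescence with CellTiter-Glo. Primary screens used 11-point (MIPE, 0.78 nM-46 µM) or 8-point (NPC, 0.59 nM-46 µM) final concentrations; follow-up screens used 11-point dilutions.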
On the technique in general: qHTS replaces the single test concentration by a dilution series.

The nature of test [4]: qHTS of pediatric cancer cell lines to identify multiple opportunities for drug repurposing: Primary screen for Rh30 cells (AID 1347107). Note: series mostly up to about 46 µM; nearly all actives have a fitted effect of over 75% in size. An outline of the steps: as §2
Test [5] can be described thus: qHTS of pediatric cancer cell lines to identify multiple opportunities for drug repurposing: Primary screen for Rh41 cells (AID 1347108).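 Note: series mostly up to about 46 µM; luminescence drop marks cytotoxic hits; nearly all actives have a fitted effect of over 70% in size.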 A digest of the protocol: as §1
The nature of test [6]: qHTS of pediatric cancer cell lines to identify multiple opportunities for drug repurposing: Primary screen for RD cells (AID 1347104). Note: nearly all actives have a fitted effect of over 55% in size. A digest of the protocol:
as §1

Consider `CCN1CCCC1CN` (stereo unspecified), for which the Potency result in test [1], in test [2], in test [3], in test [4] and in test [5] was “inactive” each time.
With `CC(C(O)c1ccccc1)N(C)CCOC(c1ccccc1)c1ccccc1` (stereo unspecified), the Potency in test [1] was 27.6 µM (active). In addition, the Potency entry in test [2], in test [3], in test [4] and in test [5] was “inactive” throughout.
With `O=P(O)(O)OCC(O)CO` (stereo unspecified), the Potency result in test [1], in test [2], in test [3] and in test [5] was “inactive” throughout.
For `Cc1cc(O)c(C)c(C)c1O`, the Potency entry in test [1], in test [2], in test [3], in test [4] and in test [5] was “inactive” in each case.
Turning to `CCCCC/C=C\C/C=C\CCCCCCCC(=O)NC(C)c1ccccc1` (stereo unspecified), the Potency entry in test [6], in test [2], in test [3] and in test [4] was “inactive” each time.
Take `O=C(NN1CCCC1)NS(=O)(=O)c1ccc(Cl)cc1`: the Potency entry in test [1], in test [2], in test [3], in test [4] and in test [5] was “inactive” throughout.
On to `CCCC(=O)O[C@]1(C(=O)CC)CC[C@H]2[C@@H]3CCC4=CC(=O)CC[C@]4(C)[C@H]3[C@@H](O)C[C@@]21C`, for which the Potency result in test [6], in test [2], in test [3] and in test [4] was “inactive” in each case.
Turning to `CCCCN(CCN(CCCC)C(=O)N1CCOCC1)C(=O)N1CCOCC1`, the Potency result in test [6], in test [2], in test [3] and in test [4] was “inactive” each time.
With `CN1CCC(Nc2ncc3ncnc(Nc4ccc(F)c(Cl)c4)c3n2)CC1`, the Potency in test [1] was 27.6 µM (active). In addition, the Potency entry in test [2] and in test [4] was “inactive” each time.
With `Cc1cc(=O)oc2cc(O[C@@H]3SC[C@@H](O)[C@H](O)[C@H]3O)ccc12`, the Potency entry in test [1], in test [2], in test [3], in test [4] and in test [5] was “inactive” throughout.
As for `CC(C)C(=O)Nc1cccc(C2CN3CCSC3=N2)c1` (stereo unspecified), the Potency result in test [1], in test [2], in test [3], in test [4] and in test [5] was “inactive” throughout.
Consider `Cc1ccc(C(C)OC(=O)C2(C)CCC(C(=O)O)C2(C)C)cc1` (stereo unspecified), for which the Potency result in test [1], in test [2], in test [3], in test [4] and in test [5] was “inactive” throughout.
With `CC(C)Cc1ccc(C(C)C(=O)OCc2ccccn2)cc1` (stereo unspecified), the Potency result in test [6], in test [2], in test [3], in test [4] and in test [5] was “inactive” throughout.
As to `O=C(OCCN1CCOCC1)c1cccnc1Nc1cccc(C(F)(F)F)c1`, the Potency entry in test [6], in test [2], in test [3], in test [4] and in test [5] was “inactive” in each case.
Regarding `c1ccc2c(c1)CCc1ccccc1N2`, the Potency entry in test [6], in test [2], in test [3] and in test [5] was “inactive” in each case.
In the case of `O=C1Nc2cc(Cl)ccc2Oc2ccccc21`, the Potency result in test [6], in test [2], in test [3] and in test [5] was “inactive” throughout.
With `Clc1ccc2c(c1)Nc1ccccc1S2`, the Potency result in test [6], in test [2], in test [3], in test [4] and in test [5] was “inactive” in each case.
With `CCCC(=O)OCOC(=O)C1=C(C)NC(C)=C(C(=O)OC)C1c1cccc(Cl)c1Cl` (stereo unspecified), the Potency result in test [6], in test [2], in test [3], in test [4] and in test [5] was “inactive” each time.
As for `CC(C)C(=O)OCc1cccc(OC(=O)[C@@H]2N3C(=O)[C@@H](NC(=O)Cc4ccccc4)[C@H]3SC2(C)C)c1`, the Potency entry in test [6], in test [2], in test [3], in test [4] and in test [5] was “inactive” in each case.
On to `CN(C)CCCOC1(Cc2ccccc2)CCCCCC1`, for which the Potency result in test [6], in test [2], in test [3], in test [4] and in test [5] was “inactive” each time.
Regarding `CCOC(=O)N1CCC(n2c(=O)[nH]c3cc(Cl)ccc32)CC1`, the Potency entry in test [6], in test [2], in test [3], in test [4] and in test [5] was “inactive” each time.
As for `CN(C)[C@@H]1C(=O)C(C(N)=O)=C(O)[C@@]2(O)C(=O)C3=C(O)c4c(O)cccc4C[C@H]3C[C@@H]12`, the Potency entry in test [6], in test [2], in test [3], in test [4] and in test [5] was “inactive” throughout.
For the compound `CCN1CCN(c2cc(-c3ccc(F)cc3)c3c(n2)CCCCCC3)CC1`, the Potency result in test [6], in test [2], in test [3], in test [4] and in test [5] was “inactive” in each case.
Regarding `O=C1OC2(c3ccccc31)c1cc(I)c(O)c(I)c1Oc1c2cc(I)c(O)c1I`, the Potency result in test [6], in test [2], in test [3] and in test [5] was “inactive” throughout.
